p53ts 39C kill – p53ts cell cytotoxicity, nonpermissive temperature; H1299-p53A138V viability at 39C, ATP luminescence, 24 h; 1.5% of 130,000 active; Potency, µM (doses to about 46.1 µM), hits mostly cytotoxic; further: nearly all actives have a fitted effect of over 55% in size
p53ts 32C kill – kills p53ts cells at the permissive temperature; H1299-p53A138V at 32C, ATP luminescence viability, 24 h; Potency, µM (highest dose often 46.1 µM), usual class: cytotoxic; 0.93% of 130,000 active; further: nearly all actives have a fitted effect of over 55% in size
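Viability by ATPlite luminescence after 24 h compound treatment (up to 46 uM) at the permissive 32C. Cells are H1299 carrying p53 A138V. Scale runs from DMSO basal to 100 uM tamoxifen as full kill; AC50 from Hill fits.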
IkB sig inh – suppresses IkB signaling in ABC-DLBCL reporter cells; ABC-DLBCL IkBa-CBG/CBR dual luciferase ratio, 4 h; response scale: scaled: untreated 0%, proteasome inhibitor 100%; Potency, µM (series often up to 57.1 µM); 0.04% of 110,000 active; AID 445; active means well fitted curve in the direction sought with a large enough effect in the signal ratio, not every such curve was filed as active; inconclusive means small, poorly fitted or top-dose-only effect, or a change in a side signal; the % refers to the signal ratio;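 further: the direction sought is a rising ratio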
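Curves were fitted separately to fusion (green), unfused (red) and ratio luminescence, then classed by r2, magnitude and activity. Cells: OCI-Ly3, 4 h compound plus doxycycline at 37C; 10 uM MG-132 defined full response.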
Peg3 imprint – induces erasure of genomic imprints in mouse ES cells; AID 1948; 0.02% of 110,000 active; Potency, µM (highest dose often 60.7 µM), usual class: activators; mouse ES Peg3-LacZ reporter, beta-gal luminescence, 40 h
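Readout: BetaGlo luminescence (5 min, room temp) for LacZ from the normally silent maternal Peg3 allele in female Peg3LacZ-Neo ES cells. Cells 300/well, 40 h, 37C, 5% CO2. Data normalized per plate to negative controls.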
Each line names hits and unclear results; the compound was inactive in the other large screens; ! = repeats disagree. The list is not random: actives were taken first. Their share in the collection is about 1.7%. Unless noted, the call rests on the fitted dose curve; in most records, active means well fitted curve in the direction sought with a large enough effect; inconclusive means small, poorly fitted or top-dose-only effect, or another doubt; inactive means no such curve, though single readings can be large; an effect the other way counts as inactive or inconclusive.

CCOC(=O)c1cccc(NC(=O)c2ccc3c(Cl)c4c(nc3c2)CCC4)c1	p53ts 39C kill 0.79µM, p53ts 32C kill inconclusive
CCN(CC)S(=O)(=O)c1nnc(NC(=O)COc2ccc(Cl)cc2)s1	p53ts 39C kill 15.8µM, p53ts 32C kill inconclusive, IkB sig inh inconclusive
c1c2c(cc3sc(N4CCOCC4)nc13)OCO2	p53ts 39C kill inconclusive, p53ts 32C kill 10µM
CCn1c(=NC(=O)c2ccc3c(c2)OCCO3)sc2c(C)ccc(OC)c21	p53ts 39C kill 10µM
Cc1cc(C)nc(Nc2ccc(N3CCCC3)cc2)n1	none
OC[C@H]1O[C@@H](n2cnc3c(NCc4ccccc4)ncnc32)[C@H](O)[C@@H]1O	p53ts 39C kill 10µM, p53ts 32C kill 6.3µM (no result: IkB sig inh)
CCOc1ccc(CCNC(=O)c2cc3cc4cc(OC)ccc4nc3s2)cc1OCC	none
COc1ccc(CCN(C)CCCOc2ccc(S(=O)(=O)c3[nH]c4ccccc4c3C(C)C)cc2)cc1OC	p53ts 39C kill 12.6µM, p53ts 32C kill 25.1µM, IkB sig inh inconclusive
CCOC(=O)CSc1nc2c(c(=O)n1-c1ccc(OCC)cc1)SCC2	none
CCn1c(=N)n(CC(O)COc2ccccc2)c2ccccc21 (stereo unspecified)	none
CC(C)CN1CCc2nc(-c3ccccc3)c3c(c2CC1)COC(C)C3 (stereo unspecified)	none (no result: IkB sig inh, Peg3 imprint)
CCc1cc2c(cc3c(=O)n(CC(=O)N4CCCCC4)nc(CC)n32)s1	none
Cc1ccc(S(=O)(=O)NCCSc2nnnn2-c2cc(C)ccc2C)cc1	none
CCOC(=O)c1cccc(NC(=O)c2cnccn2)c1	none
CCN(CC)CCOC(=O)c1ccc(NC(=O)COc2cc(=O)n(CC)c3ccccc23)cc1	none
CN1CCN(C(c2cccnc2)c2ccc3cccnc3c2O)CC1 (stereo unspecified)	p53ts 39C kill 13µM, IkB sig inh inconclusive
Cc1cc(C)cc(NC(=O)Cn2c(=O)n(CC(=O)NCCc3ccccc3)c(=O)c3ccccc32)c1	p53ts 39C kill 20µM, p53ts 32C kill inconclusive, IkB sig inh inconclusive
O=C(NCC1OCCc2ccccc21)c1ccc(NC(=O)c2ccc(Cl)cc2)cc1 (stereo unspecified)	none (no result: IkB sig inh, Peg3 imprint)
O=C(Oc1ccc2c(c1)OCO2)c1cccs1	none
CCOc1ccccc1-n1c(N)c(C(=O)OC)c2nc3ccccc3nc21	none
C[C@H](Cc1ccc(O)c(O)c1)[C@@H](C)Cc1ccc(O)c(O)c1	p53ts 39C kill 20µM, p53ts 32C kill inconclusive
CC(=O)c1c(C)[nH]c(C(=O)NCc2ccccn2)c1C	none
CCc1cc2c(nc1CC)CCN(CC/C(C)=N/O[C@@H](C)CN1CCCCc3nc(C)c(C)cc31)C2	none (no result: IkB sig inh, Peg3 imprint)
Cn1c(=O)[nH]c(=O)c2c1nc(CN1CCN(c3cccc(Cl)c3)CC1)n2CCCc1ccccc1	p53ts 39C kill 4µM, p53ts 32C kill 5µM
COc1ccc2nc3sc(C(=O)Nc4cc(Cl)c(OC)cc4OC)cc3cc2c1	p53ts 39C kill 6.3µM, p53ts 32C kill inconclusive, IkB sig inh inconclusive
CC(/C=C/c1cccc(Oc2ccc(F)cc2)c1)N(O)C(N)=O (stereo unspecified)	none (no result: p53ts 39C kill, p53ts 32C kill, IkB sig inh)
CCN(CC)CCn1c(=N)n(CCOc2ccccc2Cl)c2ccccc21	p53ts 39C kill 10µM, p53ts 32C kill inconclusive, IkB sig inh inconclusive
CC1CCN(C(=O)c2cc(-c3ccc(Cl)cc3)on2)CC1	IkB sig inh inconclusive
CC1(C)CC(=O)C2=C(C1)OC1=C(C(=O)CC(C)(C)C1)C2c1ccc(O)cc1O	p53ts 32C kill 25µM, IkB sig inh inconclusive
CCOc1ncccc1C(=O)OCC(=O)c1cc(C)n(Cc2ccco2)c1C	p53ts 32C kill 13µM, IkB sig inh inconclusive
CCOc1ccc(-c2nc3cc(NC(=O)COc4cccc(C)c4)ccc3o2)cc1	none
Cc1cc(C)cc(NC(=O)c2oc3ccc4c(c3c2C)C(=O)CC(C)(C)O4)c1	p53ts 39C kill inconclusive, p53ts 32C kill inconclusive, IkB sig inh inconclusive
COc1cccc(NS(=O)(=O)c2ccc3c(c2)n(C)c(=O)c(=O)n3C)c1	none
CCc1ccccc1NC(=O)CCc1c(C)nn(-c2ccc(N3CCOCC3)nn2)c1C	none
Cc1ccc(C(=O)Nc2ccccc2C(=O)O)cc1S(=O)(=O)N1CCCCCC1	p53ts 39C kill 3.98µM, p53ts 32C kill 7.94µM, IkB sig inh inconclusive
CCN(CC)CCCC(C)n1c(-c2ccccc2)nc2c(NCc3ccccc3)nc(C)nc21 (stereo unspecified)	none (no result: IkB sig inh)
Cc1ccccc1OC1C=CC(c2ccccc2)OC1CO (stereo unspecified)	none (no result: IkB sig inh, Peg3 imprint)
Cc1c(C(=O)Nc2cccc(C(F)(F)F)c2)oc2ccc3c(c12)C(=O)CC(C)(C)O3	p53ts 39C kill 16µM

Compound activity as filed in PubChem BioAssay.
